Measured values reported in PubChem BioAssay (Tox21).
Results filed as inconclusive are left out. Activity calls are given as the source filed them. Unless noted, calls come from the whole dose curve.

What was measured:
[1] = Nuclear factor erythroid 2-related factor 2/antioxidant responsive element (Nrf2/ARE) small molecule agonists: qHTS cell viability counter screen in human keratinocytes (AID 1919968; active = well fitted curve in the direction sought with a large enough effect in the repeat runs; an effect the other way counts as inactive or inconclusive; note: nearly all actives have a fitted effect of over 55% in size; note: potency is the fitted concentration of half-maximal effect)
Outline: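 HaCaT ARE reporter line, 1,500 cells/well; 5 h settle, 37 C/5% CO2; cpd in DMSO pinned; 23 h exposure; CellTiter-Fluor, 1 h; fluorescence.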

[2] = Nuclear factor erythroid 2-related factor 2/antioxidant responsive element (Nrf2/ARE) small molecule agonists: luciferase reporter gene qHTS assay in human keratinocytes (AID 1919969); note: nearly all actives have a fitted effect of over 35% in size
[3] = target: Gonadotropin-releasing hormone receptor (Homo sapiens) (UniProt P30968); assay: Human gonadotropin-releasing hormone receptor (GnRHR) small molecule agonists, calcium flux assay in GnRHR-HEK293 cells (AID 1920063); note: nearly all actives have a fitted effect of over 35% in size
Outline: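 GnRHR-HEK293, 1500 cells/well, 18 h 37 C/5% CO2; Ca dye 1 h 37 C; cpd pinned (DMSO), agonist mode; kinetic FL 480/540, 3 min, 1 s reads; 15 conc, n=3.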

[4] = target: KiSS-1 receptor (Homo sapiens) (UniProt Q969F8); assay: Human kisspeptin (KISS1R) small molecule agonists, calcium flux assay in KISS1R-HEK293 cells (AID 1920064; active = well fitted curve in the direction sought with a large enough effect in the repeat runs; an effect the other way counts as inactive or inconclusive)
Outline: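 Stable human KISS1R HEK293 line; 18 h plating, 37 C/5% CO2; calcium dye 1 h 37 C; compound pin transfer; kinetic fluorescence Ex/Em 480/540, 3 min.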

[5] = G protein-coupled receptor (GPCR) small molecule agonists, calcium flux assay: HEK293 wild type cell line counter screen (AID 1920065)
Outline: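 Kinetic fluorescence at Ex/Em 480/540, recorded every second over 3 min, served as the read-out after compound addition. Each compound was tested at 15 concentrations in triplicate on cells pre-loaded with calcium dye for 1 h.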

[6] = p53 small molecule agonists, cell-based qHTS assay with human liver microsomes (AID 1963577);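 note: p53 response element beta-lactamase reporter cells with liver microsomes plus NADPH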
Outline: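 In this qHTS, p53 response-element beta-lactamase cells receive test compound together with a microsome/NADPH activating system (0.5 mg/mL final each) and are incubated 16 h at 37 C before LiveBLAzer fluorescence detection.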

[7] = p53 small molecule agonists, cell-based qHTS assay with rat liver microsomes (AID 1963578)
Outline: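 Agonist mode in p53RE-bla reporter cells, with compounds co-incubated 16 h at 37 C alongside 0.5 mg/mL rat liver microsomes and 0.5 mg/mL NADPH (final), followed by a 2 h LiveBLAzer detection step.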

[8] = p53 small molecule agonists, cell-based qHTS assay with human liver microsomes: qHTS cell viability counter screen (AID 1963579); note: nearly all actives have a fitted effect of over 45% in size
Outline: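 Metabolically activated exposure: compounds, human liver microsomes and NADPH (0.5 mg/mL final apiece) were added to p53RE-bla cells seeded 5 h earlier, left 16 h at 37 C, and then assessed for viability by CellTiter-Glo luminescence.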

[9] = p53 small molecule agonists, cell-based qHTS assay with rat liver microsomes: qHTS cell viability counter screen (AID 1963580); note: nearly all actives have a fitted effect of over 45% in size
Outline: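 p53RE-bla HCT-116 cells were exposed 16 h at 37 C to compounds with rat liver microsomes (0.5 mg/mL) and NADPH (0.5 mg/mL). Viability was measured in the same wells as ATP content by CellTiter-Glo luminescence.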

[10] = p53 small molecule agonists, cell-based qHTS assay (AID 1963582; active = well fitted activation curve with a large enough effect in the signal ratio in the repeat runs, not every such curve was filed as active; the % refers to the signal ratio)
Outline: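 Reporter line: p53RE-bla. Pre-incubation 5 h, 37 C, 5% CO2; compound (DMSO, pin tool) 16 h, 37 C; B/G FRET substrate 2 h RT; fluorescence intensity read.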

[11] = target: 5-hydroxytryptamine receptor 2A (Homo sapiens) (UniProt P28223); assay: 5-hydroxytryptamine receptor 2A (HTR2A) small molecule antagonists, cell-based qHTS assay (AID 1963586); note: nearly all actives have a fitted effect of over 45% in size
Outline: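 Antagonist-mode intracellular calcium assay: DOI (4 nM) added after 5 min compound pre-incubation at room temperature to dye-loaded HTR2A-CHO cells. Fluorescence followed for 3 min, sampled every second.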

[12] = target: 5-hydroxytryptamine receptor 2A (Homo sapiens) (UniProt P28223); assay: 5-hydroxytryptamine receptor 2A (HTR2A) small molecule agonists, cell-based qHTS assay (AID 1963587); note: nearly all actives have a fitted effect of over 30% in size; note: potency is the fitted concentration of half-maximal effect
Outline: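 CHO cells stably expressing human HTR2A, plated 18 h, loaded with calcium dye 1 h at 37 C. Agonist mode: compounds added and intracellular calcium fluorescence recorded kinetically for 2 min at 1 sec intervals.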

[13] = target: Muscarinic acetylcholine receptor M1 (Homo sapiens) (UniProt P11229); assay: Cholinergic receptor muscarinic 1 (CHRM1) small molecule antagonists, cell-based qHTS assay (AID 1963588); note: nearly all actives have a fitted effect of over 40% in size
Outline: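 CHRM1-CHO calcium-flux assay, antagonist mode. Cells were seeded 18 h, dye-loaded 1 h at 37 C and given compound for 5 min at RT, then acetylcholine was added at 50nM. FDSS fluorescence was read 3 min; 15 concentrations, three runs.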

[14] = cAMP Responsive Elements (CRE) small molecule antagonists, cell-based qHTS assay (AID 1963591; active = well fitted inhibition curve with a large enough effect in the signal ratio in the repeat runs, not every such curve was filed as active; the % refers to the signal ratio)
Outline: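 Beta-lactamase reporter read by FRET substrate (LiveBLAzer B/G) after 2 h at room temperature. CRE-bla HEK293T cells had received compound plus 0.25 uM (final) NKH477 for 3 h at 37 °C.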

[15] = target: Beta-2 adrenergic receptor (Homo sapiens) (UniProt P07550); assay: Adrenergic beta2 receptor (ADRB2) small molecule antagonists, cell-based qHTS assay (AID 1963592); note: series mostly up to about 92 µM; nearly all actives have a fitted effect of over 50% in size
Outline: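 Cells (CHO, stable ADRB2 overexpression) incubated 18-20hr at 37C; compounds added from DMSO; agonist mix (1nM isoproterenol, 100uM IBMX, 25uM Ro-20-1724) added; 0.5hr RT; d2-cAMP and anti-cAMP-cryptate added; 1hr RT; 665/615 nm read.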

[16] = target: D(2) dopamine receptor (Homo sapiens) (UniProt P14416); assay: Dopamine D2 receptor (DRD2) small molecule agonists, cell-based qHTS assay (AID 1963594); note: nearly all actives have a fitted effect of over 35% in size
Outline: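 HEK293 cells stably expressing human DRD2, pre-treated with PDE inhibitor Ro20-1724 (0.1 mM final) and compound 10 min at room temperature, then stimulated with NKH477 (200nM […]) for 30 min. cAMP read by HTRF (665/620 nm).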

[17] = target: D(2) dopamine receptor (Homo sapiens) (UniProt P14416); assay: Dopamine D2 receptor (DRD2) small molecule antagonists, cell-based qHTS assay (AID 1963595; active = well fitted inhibition curve with a large enough effect in the signal ratio in the repeat runs, with a control signal flat; the % refers to the signal ratio)
Outline: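 Cells were plated and grown for 24 h at 37 °C. Ro20-1724 (0.1 mM final) went in first, then compound for 10 min. NKH477 (200 nM) with quinpirole (12 nM) followed for 30 min at RT, then HTRF detection reagents for 1 h.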

[18] = target: Muscarinic acetylcholine receptor M1 (Homo sapiens) (UniProt P11229); assay: Cholinergic receptor muscarinic 1 (CHRM1) small molecule agonists, cell-based qHTS assay (AID 1963589); note: nearly all actives have a fitted effect of over 35% in size
Outline: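 Human M1 in stable CHO line; 18 h plating, 1 h dye load 37 C; cpd added (agonist mode); Ca2+ fluorescence kinetic read, 1 s intervals; 15 conc, 3 runs.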

[19] = cAMP Responsive Elements (CRE) small molecule agonists, cell-based qHTS assay (AID 1963590)
Outline: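 HEK 293T CRE-bla, 2,000 cells/well, 18 h preincubation 37 C/5% CO2; cpds (DMSO) pinned, 3 h; LiveBLAzer B/G FRET substrate, 2 h RT.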

[20] = target: Beta-2 adrenergic receptor (Homo sapiens) (UniProt P07550); assay: Adrenergic beta2 receptor (ADRB2) small molecule agonists, cell-based qHTS assay (AID 1963593);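 note: CHO cells stably overexpressing human ADRB2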
Outline: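 CHO cells stably over-expressing ADRB2 were plated overnight at 37C, then dosed with compounds plus a stimulation mix containing 100uM IBMX and 25uM Ro-20-1724 for 0.5hr at room temperature. cAMP was measured by HTRF competition, 1hr.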
% is set by controls: 0 for no effect and ±100 for the full control effect.

Chain of Gonadotropin-releasing hormone receptor (Homo sapiens) (P30968 whole entry, looked up): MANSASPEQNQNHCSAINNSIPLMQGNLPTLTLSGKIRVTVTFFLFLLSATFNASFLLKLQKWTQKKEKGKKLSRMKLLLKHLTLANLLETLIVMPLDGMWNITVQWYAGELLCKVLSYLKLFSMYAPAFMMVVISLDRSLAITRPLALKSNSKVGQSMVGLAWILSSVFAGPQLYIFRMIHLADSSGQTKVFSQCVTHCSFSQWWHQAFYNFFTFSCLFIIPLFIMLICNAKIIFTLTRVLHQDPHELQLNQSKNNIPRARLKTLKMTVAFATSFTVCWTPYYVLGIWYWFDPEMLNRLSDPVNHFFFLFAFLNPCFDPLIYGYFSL
Chain of KiSS-1 receptor (Homo sapiens) (Q969F8 whole entry, looked up): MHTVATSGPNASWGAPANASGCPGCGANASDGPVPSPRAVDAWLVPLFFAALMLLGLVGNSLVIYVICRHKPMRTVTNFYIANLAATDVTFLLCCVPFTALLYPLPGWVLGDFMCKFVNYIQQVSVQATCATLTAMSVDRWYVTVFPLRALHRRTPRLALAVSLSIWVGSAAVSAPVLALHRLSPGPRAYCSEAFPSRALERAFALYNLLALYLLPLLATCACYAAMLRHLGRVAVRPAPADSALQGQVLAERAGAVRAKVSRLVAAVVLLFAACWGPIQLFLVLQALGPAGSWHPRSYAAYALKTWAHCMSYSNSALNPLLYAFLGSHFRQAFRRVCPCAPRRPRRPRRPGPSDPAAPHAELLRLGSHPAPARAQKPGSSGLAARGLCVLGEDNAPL
Chain of Beta-2 adrenergic receptor (Homo sapiens) (P07550 whole entry, looked up): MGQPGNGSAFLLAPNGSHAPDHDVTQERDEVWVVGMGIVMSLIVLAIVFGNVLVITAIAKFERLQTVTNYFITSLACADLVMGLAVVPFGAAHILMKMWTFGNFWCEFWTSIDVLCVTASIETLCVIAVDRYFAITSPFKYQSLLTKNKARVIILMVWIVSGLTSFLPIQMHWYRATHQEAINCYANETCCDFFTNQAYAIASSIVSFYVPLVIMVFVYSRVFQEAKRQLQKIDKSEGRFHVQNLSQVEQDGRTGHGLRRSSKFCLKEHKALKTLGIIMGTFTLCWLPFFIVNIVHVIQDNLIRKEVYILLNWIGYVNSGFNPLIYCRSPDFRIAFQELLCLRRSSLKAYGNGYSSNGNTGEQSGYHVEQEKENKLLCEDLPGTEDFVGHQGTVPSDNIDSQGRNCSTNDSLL
Chain of 5-hydroxytryptamine receptor 2A (Homo sapiens) (P28223 whole entry, looked up): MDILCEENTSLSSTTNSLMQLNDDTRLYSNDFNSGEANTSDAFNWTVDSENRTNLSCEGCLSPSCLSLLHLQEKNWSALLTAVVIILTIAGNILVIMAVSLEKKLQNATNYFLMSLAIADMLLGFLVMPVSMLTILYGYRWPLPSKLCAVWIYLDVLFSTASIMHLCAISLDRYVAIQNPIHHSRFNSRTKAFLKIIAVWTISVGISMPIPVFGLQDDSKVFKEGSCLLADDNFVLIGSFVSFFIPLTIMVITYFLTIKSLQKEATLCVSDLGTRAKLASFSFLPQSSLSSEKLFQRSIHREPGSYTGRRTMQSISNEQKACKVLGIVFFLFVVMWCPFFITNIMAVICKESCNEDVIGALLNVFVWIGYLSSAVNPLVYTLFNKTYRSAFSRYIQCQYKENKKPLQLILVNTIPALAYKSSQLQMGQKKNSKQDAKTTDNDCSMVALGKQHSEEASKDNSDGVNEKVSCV
Chain of Muscarinic acetylcholine receptor M1 (Homo sapiens) (P11229 whole entry, looked up): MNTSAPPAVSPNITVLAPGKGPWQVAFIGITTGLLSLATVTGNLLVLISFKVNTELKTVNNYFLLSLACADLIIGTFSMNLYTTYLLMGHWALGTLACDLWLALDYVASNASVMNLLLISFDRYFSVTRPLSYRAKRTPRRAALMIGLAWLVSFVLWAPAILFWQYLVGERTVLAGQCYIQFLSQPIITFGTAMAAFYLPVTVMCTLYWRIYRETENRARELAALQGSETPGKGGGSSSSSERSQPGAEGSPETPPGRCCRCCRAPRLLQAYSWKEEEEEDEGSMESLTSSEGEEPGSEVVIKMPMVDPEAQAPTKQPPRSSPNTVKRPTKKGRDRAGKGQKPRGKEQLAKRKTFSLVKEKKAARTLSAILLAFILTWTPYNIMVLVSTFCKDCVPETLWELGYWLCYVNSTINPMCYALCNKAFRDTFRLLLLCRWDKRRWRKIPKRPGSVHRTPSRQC
Chain of D(2) dopamine receptor (Homo sapiens) (P14416 whole entry, looked up): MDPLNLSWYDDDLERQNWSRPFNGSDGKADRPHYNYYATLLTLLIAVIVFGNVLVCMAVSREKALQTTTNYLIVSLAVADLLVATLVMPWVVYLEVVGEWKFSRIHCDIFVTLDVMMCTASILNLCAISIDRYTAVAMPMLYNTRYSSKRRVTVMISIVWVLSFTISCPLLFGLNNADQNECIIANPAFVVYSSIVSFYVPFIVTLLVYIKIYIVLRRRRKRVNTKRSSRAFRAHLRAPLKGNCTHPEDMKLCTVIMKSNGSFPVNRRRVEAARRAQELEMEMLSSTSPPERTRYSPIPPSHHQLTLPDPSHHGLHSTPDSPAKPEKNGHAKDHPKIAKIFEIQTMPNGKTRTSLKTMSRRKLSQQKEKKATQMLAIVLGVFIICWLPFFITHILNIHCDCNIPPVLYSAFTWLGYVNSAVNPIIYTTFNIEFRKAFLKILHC

CC(C)(C)C1(CCc2ccc(Cl)cc2)CO1 (stereo unspecified)
inactive: Potency [1] | Potency [2] | Potency [3] | outcome [4] | outcome [5] | Potency [6] | Potency [7] | Potency [8] | Potency [9] | Potency [10] | Potency [11] | Potency [12] | Potency [13] | Potency [14] | Potency [15] | Potency [16] | Potency [17]

CCCCCCCC/C=C\CCCCCCCCN
inactive: Potency [1] | Potency [2] | Potency [3] | outcome [4] | outcome [5] | Potency [6] | Potency [7] | Potency [8] | Potency [9] | Potency [10] | Potency [13] | Potency [18] | Potency [19] | Potency [14] | Potency [15] | Potency [16] | Potency [17]
active: Potency [12] 21.3 µM

COC(=O)CCCCC(CCSS/C(CCO)=C(\C)N(C=O)Cc1cnc(C)nc1N)SC(C)=O (stereo unspecified)
inactive: Potency [1] | Potency [2] | Potency [3] | outcome [4] | outcome [5] | Potency [6] | Potency [7] | Potency [8] | Potency [9] | Potency [10] | Potency [12] | Potency [13] | Potency [18] | Potency [19] | Potency [14] | Potency [15] | Potency [20] | Potency [16] | Potency [17]

O=C(O)c1ccc(Cl)c(Cl)c1
inactive: Potency [1] | Potency [2] | Potency [3] | outcome [4] | outcome [5] | Potency [6] | Potency [7] | Potency [8] | Potency [9] | Potency [10] | Potency [11] | Potency [12] | Potency [13] | Potency [18] | Potency [14] | Potency [15] | Potency [16] | Potency [17]

CCc1cc(Cc2cc(CC)cc(C(C)(C)C)c2O)c(O)c(C(C)(C)C)c1
active: Potency [1] 13.7 µM
inactive: Potency [2] | Potency [3] | outcome [4] | outcome [5] | Potency [6] | Potency [7] | Potency [8] | Potency [9] | Potency [10] | Potency [11] | Potency [18] | Potency [14] | Potency [16] | Potency [17]

O=C(O)Cc1cn(-c2ccccc2)nc1-c1ccc(Cl)cc1
inactive: Potency [1] | Potency [2] | Potency [3] | outcome [4] | outcome [5] | Potency [6] | Potency [7] | Potency [8] | Potency [9] | Potency [10] | Potency [11] | Potency [12] | Potency [13] | Potency [18] | Potency [15] | Potency [20] | Potency [16] | Potency [17]

CCCCCCCCCCCCCCCCCO
inactive: activity change, negative = cytotoxicity [1] 0.787% [at 19 µM] | activity, positive = activation [2] -1.74% [at 19 µM] | activity change [3] 4.53% [at 11.8 µM, stronger effect = higher value] | activation [4] 3.41% [at 15.8 µM] | activation [5] -0.253% [at 11.8 µM] | activation [6] 4.84% [at 13.5 µM] | activation [7] 1.18% [at 13.6 µM] | activity change, negative = cytotoxicity [8] -0.024% [at 13.5 µM] | activity change, negative = cytotoxicity [9] -2.14% [at 13.5 µM] | activation [10] -2.02% [at 13.5 µM] | activity, negative = inhibition [11] -18.1% [at 12.7 µM] | activity, negative = inhibition [13] -16.4% [at 12.6 µM] | activation [18] -0.0126% [at 15.8 µM] | activation [19] -0.514% [at 19 µM] | activity change, negative = inhibition [14] 0.936% [at 18.9 µM] | activity change, negative = inhibition [15] -1.56% [at 19 µM] | activation [16] 0.198% [at 19 µM] | activity change, negative = inhibition [17] 6.26% [at 18.9 µM]

CC1(C)CC(O)CC(C)(C)N1
inactive: Potency [1] | Potency [2] | Potency [3] | outcome [4] | outcome [5] | Potency [6] | Potency [7] | Potency [8] | Potency [9] | Potency [10] | Potency [12] | Potency [13] | Potency [18] | Potency [19] | Potency [14] | Potency [15] | Potency [16] | Potency [17]
